Records with an inconclusive call do not appear. Unless noted, the call rests on the fitted dose curve; in most records, active means well fitted curve in either direction with a large enough effect (not every such curve was filed as active); inconclusive means small, poorly fitted or top-dose-only effect, or another doubt; inactive means flat fitted curve, though single readings scatter.
Columns and labels:
[1] = AP1 Signaling Pathway (AID 357); details: ME-180 AP-1-bla reporter, EGF-induced, beta-lactamase ratio, 5 h; at 17.2 µM (top of the series) unless noted;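 further: ME-180 reporter cells stimulated with EGF at its EC50 level; on the % scale 0 is the no-effect control and ±100 the full control effect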
Procedure, shortened: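 AP-1-bla ME-180 cells, Opti-MEM + 0.5% dialyzed FBS, plated overnight 37 °C. Cpd titration + EC50 EGF, 5 h 37 °C. CCF4 2.5 h RT; ex 405, em 460/530 ratio → %activity, AC50.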

[2] = NFAT Signaling Pathway (AID 444); details: Jurkat NFAT-bla M1, carbachol, beta-lactamase ratio, 5 h; at 17.2 µM (top of the series) unless noted;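 further: carbachol stimulus at about its EC50 of 1 µM final; on the % scale 0 is the no-effect control and ±100 the full control effect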
Procedure, shortened: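 Jurkat cells carrying an NFAT-driven β-lactamase reporter and co-transfected muscarinic M1 receptor were treated with compound plus carbachol (1 uM final, an EC50 level) for 5 h at 37 °C. CCF4 loading followed for 1 h at RT; 460/530 nm ratio gave %activity.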

[3] = Stat Signaling Pathway (AID 446); details: ME-180 SIE beta-lactamase reporter, IL-6 stimulated, 5 h; at 17.2 µM (top of the series) unless noted;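 further: ME-180 cervical cancer cells given 40 pM IL-6 alongside compound; SIE-controlled beta-lactamase reporter measured as 460/530 nm FRET emission ratio; on the % scale 0 is the no-effect control and ±100 the full control effect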
Procedure, shortened: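 Screening format detects activators and inhibitors alike: ME-180 SIE-bla cells stimulated at 40 pM IL-6 for 5 hrs with compound, then dual-emission beta-lactamase read at 405 nm excitation.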

[4] = target: Glucocorticoid receptor (Homo sapiens) (UniProt P04150); test: GR-GFP Redistribution (AID 450;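 active means compounds whose dose series gives a full or clear partial fitted curve of increased nuclear translocation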; further: potency means the concentration at half of the fitted maximal effect)
Glucocorticoid receptor (Homo sapiens), sequence (P04150 whole entry, looked up): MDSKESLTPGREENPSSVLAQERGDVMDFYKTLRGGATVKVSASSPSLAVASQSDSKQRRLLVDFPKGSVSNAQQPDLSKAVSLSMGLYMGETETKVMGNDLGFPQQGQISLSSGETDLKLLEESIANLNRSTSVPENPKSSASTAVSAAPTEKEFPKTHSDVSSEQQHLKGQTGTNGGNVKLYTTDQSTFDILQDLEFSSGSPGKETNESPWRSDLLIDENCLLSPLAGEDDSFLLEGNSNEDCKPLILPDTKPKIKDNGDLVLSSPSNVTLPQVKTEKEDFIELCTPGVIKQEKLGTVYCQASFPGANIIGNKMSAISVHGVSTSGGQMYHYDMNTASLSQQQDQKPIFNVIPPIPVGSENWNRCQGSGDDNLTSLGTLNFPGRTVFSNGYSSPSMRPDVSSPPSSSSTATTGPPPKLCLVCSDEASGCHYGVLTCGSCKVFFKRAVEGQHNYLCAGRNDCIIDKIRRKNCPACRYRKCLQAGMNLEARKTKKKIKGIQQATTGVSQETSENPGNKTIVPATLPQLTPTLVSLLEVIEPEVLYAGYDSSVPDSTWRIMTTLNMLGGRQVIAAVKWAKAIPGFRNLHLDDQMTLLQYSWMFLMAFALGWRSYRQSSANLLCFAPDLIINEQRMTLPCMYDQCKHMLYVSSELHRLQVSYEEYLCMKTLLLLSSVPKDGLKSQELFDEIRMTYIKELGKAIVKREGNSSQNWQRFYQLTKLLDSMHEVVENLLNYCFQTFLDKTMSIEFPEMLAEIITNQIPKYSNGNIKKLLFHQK

Cc1cccc(-c2nc(C#N)c(NC3CCCCC3)o2)c1
inactive: activity change, negative = inhibition [1] -27.9% | activity change, negative = inhibition [2] -26.6% | activity, negative = inhibition [3] -7.27% | Potency [4] > 20.6 µM

CCOc1ccc(C2C(C(=O)c3ccc(C)o3)=C(O)C(=O)N2CCCN(CC)CC)cc1 (stereo not given)
inactive: activity change, negative = inhibition [1] -5.84% | activity change, negative = inhibition [2] 12.8% | activity, negative = inhibition [3] 6.24% | Potency [4] > 20.6 µM

Cc1csc(SCCn2c(Br)nc3c2c(=O)[nH]c(=O)n3C)n1
inactive: activity change, negative = inhibition [1] 1.52% | activity change, negative = inhibition [2] 4.32% | activity, negative = inhibition [3] 1.99% | Potency [4] > 20.6 µM

c1csc(Cc2nn3c(-c4ccncc4)nnc3s2)c1
inactive: activity change, negative = inhibition [1] -25% | activity change, negative = inhibition [2] 5.73% | activity, negative = inhibition [3] -2.56% | Potency [4] > 20.6 µM

COc1ccc(/C(O)=C2\C(=O)C(=O)N(c3cc(C)on3)C2c2cccc(OC)c2OC)cc1C (stereo not given)
inactive: activity change, negative = inhibition [1] -5.37% | activity change, negative = inhibition [2] 6.15% | activity, negative = inhibition [3] -17.9% | Potency [4] > 20.6 µM

Cc1ccc(N(CC(O)CN(C)C)S(=O)(=O)c2ccccc2)cc1 (stereo not given)
inactive: activity change, negative = inhibition [1] -7.29% | activity change, negative = inhibition [2] -10.3% | activity, negative = inhibition [3] 1.04% | Potency [4] > 20.6 µM

CCOc1nnnc2c1sc1nc(N3CCOCC3)c3c(c12)CC(C)(C)OC3
inactive: activity change, negative = inhibition [1] -7.69% | activity change, negative = inhibition [2] -17.4% | activity, negative = inhibition [3] -9.58% | Potency [4] > 20.6 µM

Cc1cc(C)nc(NC(=O)c2ccc(OC(C)C)cc2)n1
inactive: activity change, negative = inhibition [1] -5.46% | activity change, negative = inhibition [2] -4.53% | activity, negative = inhibition [3] -7.33% | Potency [4] > 20.6 µM

Cc1cc(=O)oc(C)c1C(=O)n1nc(C)c2c1C[C@@H]1[C@H]2C1(C)C
inactive: activity change, negative = inhibition [1] -2.2% | activity change, negative = inhibition [2] -1.13% | activity, negative = inhibition [3] -1.83% | Potency [4] > 20.6 µM

C#CC1CN(Cc2ccccc2)CC(C#C)N1C (stereo not given)
inactive: activity change, negative = inhibition [1] 9.35% | activity change, negative = inhibition [2] -2.08% | activity, negative = inhibition [3] 9.92% | Potency [4] > 20.6 µM

COc1cc(=O)[nH]c(=O)n1CC(=O)c1ccccc1
inactive: activity change, negative = inhibition [1] 1.4% | activity change, negative = inhibition [2] 3.25% | activity, negative = inhibition [3] 5.97% | Potency [4] > 20.6 µM

COCc1cc(C)nc(N)c1C#N
inactive: activity change, negative = inhibition [1] 5.99% | activity change, negative = inhibition [2] -10.9% | activity, negative = inhibition [3] -0.857% | Potency [4] > 20.6 µM

COC(=O)/C=c1/s/c(=C(/C#N)C(=O)N2CCOCC2)n(-c2ccccc2)c1=O
inactive: activity change, negative = inhibition [1] 8.21% | activity change, negative = inhibition [2] -4.89% | activity, negative = inhibition [3] -9.79% | Potency [4] > 20.6 µM

CCCCc1[nH]c(=O)c(C#N)c2c1CSC(C)(C)C2
inactive: activity change, negative = inhibition [1] 15.5% | activity change, negative = inhibition [2] -2.98% | activity, negative = inhibition [3] 3.1% | Potency [4] > 20.6 µM

COc1ccc(/C(O)=C2/C(=O)C(=O)N(CCN3CCOCC3)C2c2ccccn2)cc1 (stereo not given)
inactive: activity change, negative = inhibition [1] 7.11% | activity change, negative = inhibition [2] 6.7% | activity, negative = inhibition [3] 0.702% | Potency [4] > 20.6 µM

O/N=C/c1ccc(OCC(O)COc2ccc(/C=N/O)cc2)cc1
inactive: activity change, negative = inhibition [1] -15.3% | activity change, negative = inhibition [2] -1.17% | activity, negative = inhibition [3] 4.46% | Potency [4] > 20.6 µM

O=C1CC(c2ccco2)CC(O)=C1C=Nc1cc(Cl)ccc1O (stereo not given)
inactive: activity change, negative = inhibition [1] -23.8% | activity change, negative = inhibition [2] -1.32% | activity, negative = inhibition [3] -10.9% | Potency [4] > 20.6 µM

C=CCOc1nc2c(c(=O)n(Cc3ccc(Cl)c(Cl)c3)c(=O)n2C)n1C
inactive: activity change, negative = inhibition [1] -3.25% | activity change, negative = inhibition [2] -2.4% | activity, negative = inhibition [3] 7.85% | Potency [4] > 20.6 µM

CC1CN(C2CCN(S(=O)(=O)c3ccc4ccccc4c3)CC2)CC(C)O1 (stereo not given)
inactive: activity change, negative = inhibition [1] -3.99% | activity change, negative = inhibition [2] -12.1% | activity, negative = inhibition [3] -8.2% | Potency [4] > 20.6 µM

COc1cccc(C2CC(c3ccccc3Cl)n3nc(N)nc3N2)c1 (stereo not given)
inactive: activity change, negative = inhibition [1] -5.25% | activity change, negative = inhibition [2] -4.65% | activity, negative = inhibition [3] -3.07% | Potency [4] > 20.6 µM

Cn1c(N)c(C#N)c2c(c1=S)CSC(C)(C)C2
inactive: activity change, negative = inhibition [1] 1.02% | activity change, negative = inhibition [2] -25.2% | activity, negative = inhibition [3] -2.98% | Potency [4] > 20.6 µM

Cc1c(-c2cccs2)[n+](=O)c2c(n1[O-])CCCC2
inactive: activity change, negative = inhibition [1] 14.7% | activity change, negative = inhibition [2] -0.25% | activity, negative = inhibition [3] 6.22% | Potency [4] > 20.6 µM

O=C1CCC(=O)N1CN(C(=O)c1ccco1)c1ccc(Cl)c(Cl)c1
inactive: activity change, negative = inhibition [1] -6.31% | activity change, negative = inhibition [2] -5.89% | activity, negative = inhibition [3] 11.1% | Potency [4] > 20.6 µM

CCNC(=O)N(C)c1nncnc1C(=O)NC
inactive: activity change, negative = inhibition [1] 5.47% | activity change, negative = inhibition [2] 2.38% | activity, negative = inhibition [3] -6.45% | Potency [4] > 20.6 µM

O=C1CCC(=O)N1CN(Cc1ccco1)CN1C(=O)CCC1=O
inactive: activity change, negative = inhibition [1] 7.15% | activity change, negative = inhibition [2] 5.38% | activity, negative = inhibition [3] 0.484% | Potency [4] > 20.6 µM

Source: PubChem BioAssay (NCATS)
